# In the supplement of paper PMC8728848:
# The full list was thinned out, with the strongest signals kept by preference.
# B1: HPA (Helix pomatia), Q2F1K8 (protein)
# chain: MQAFYSGLLLLCVVAFAAAQRVQSGKIDCGNDAGWAKVPSDDPGRDNTRELAKNITFASPYCRPPVVLLSITQLDVEQSQNLRVIARLYSVSPTGFKASCYTWHNTKVYSMSISWISIENY
# B2: DETC sTCR (Mus musculus) (protein)
# chain: LDVYLEPVAKTFTVVAGDPASFYCTVTGGDMKNYHMSWYKKNGTNALFLVYKLNSNSTDGGKSNLKGKINISKNQFILDIQKATMKDAGTYYCGSDIGGSSWDTRQMFFGTGIELFVEPKSQPPAKPSVFIMKNGTNVACLVKDFYPKEVTISLRSSKKIVEFDPAIVISPSGKYSAVKLGQYGDSNSVTCSVQHNSETVHSTDFEPYANSFNNEKLPEPENDTQISEPCSSADLVPRGSTTAPSAQLKKKLQALKKKNAQLKWKLQALKKKLAQHHHHHHDSWISQDQLSFTRRPNKTVHISCKLSGVPLHNTIVHWYQLKEGEPLRRIFYGSVKTYKQDKSHSRLEIDEKDDGTFYLIINNVVTSDEATYYCACWDSSGFHKVFAEGTKLIVIPSDKRLDADISPKPTIFLPSVAETNLHKTGTYLCLLEKFFPDVIRVYWKEKDGNTILDSQEGDTLKTNDTYMKFSWLTVPERAMGKEHRCIVKHENNKGGADQEIFFPSIKKVAVSTKPTTCSSADLVPRGSTTAPSAQLEKELQALEKENAQLEWELQALEKELAQLNDIFEAQKIEW
# What was measured:
# Assay in all cases: glycan array binding signal (z-score within array); higher = stronger binding
# Settings in all cases: glycan notation: IUPAC condensed, linker removed
# [1] = target: Fuc(a1-2)Gal(b1-3)GlcNAc(b1-3)[Gal(b1-4)[Fuc(a1-3)]GlcNAc(b1-6)]Gal(b1-4)Glc
# Method in brief: (§1)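 Glycan array data were curated from 3228 arrays in the Consortium for Functional Glycomics database and kept only where the protein sequence was available. Glycan names were converted to IUPAC-condensed notation, and columns mapping to the same glycan were averaged. The binding signal is a within-array Z-score, averaged across arrays of the same protein sequence at different concentrations or buffers and across linkers. Negative Z-scores can be read as non-binding.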
# [2] = target: Fuc(a1-2)Gal(b1-3)[Fuc(a1-4)]GlcNAc(b1-2)Man(a1-3)[Fuc(a1-2)Gal(b1-3)[Fuc(a1-4)]GlcNAc(b1-2)Man(a1-6)]Man(b1-4)GlcNAc(b1-4)GlcNAc
# Method in brief: as §1
# [3] = target: Fuc(a1-2)Gal(b1-4)[Fuc(a1-3)]GlcNAc
# Method in brief: as §1
# [4] = target: Fuc(a1-2)GlcNAc
# Method in brief: as §1
# [5] = target: Fuc(a1-2)[Gal(a1-3)]Gal(b1-3)GalNAc
# Method in brief: as §1
# [6] = target: Fuc(a1-2)[GalNAc(a1-3)]Gal(b1-4)GlcNAc(b1-2)Man(a1-3)[Fuc(a1-2)[GalNAc(a1-3)]Gal(b1-4)GlcNAc(b1-2)Man(a1-6)]Man(b1-4)GlcNAc(b1-4)GlcNAc
# Method in brief: as §1
# [7] = target: Fuc(a1-2)[GalNAc(a1-3)]Gal(b1-4)GlcNAc(b1-3)Gal(b1-4)GlcNAc
# Method in brief: as §1
# [8] = target: Fuc(a1-2)[GalNAc(a1-3)]Gal(b1-4)GlcNAc(b1-3)Gal(b1-4)GlcNAc(b1-3)Gal(b1-4)GlcNAc
# Method in brief: as §1
# [9] = target: Fuc(a1-2)[GalNAc(a1-3)]Gal(b1-4)[Fuc(a1-3)]GlcNAc(b1-3)GalNAc
# Method in brief: as §1
# [10] = target: Fuc(a1-2)[GalNAc(a1-4)]Gal(b1-4)GlcNAc
# Method in brief: as §1
# [11] = target: Fuc(a1-3)[Gal(b1-4)]Glc6S
# Method in brief: as §1
# [12] = target: Fuc(a1-3)[Gal(b1-4)]GlcNAc(b1-2)Man(a1-3)[Fuc(a1-3)[Gal(b1-4)]GlcNAc(b1-2)Man(a1-6)]Man(b1-4)GlcNAc(b1-4)GlcNAc
# Method in brief: as §1
# [13] = target: Fuc(a1-3)[Gal(b1-4)]GlcNAc(b1-3)Gal(b1-4)[Fuc(a1-3)]GlcNAc
# Method in brief: as §1
# [14] = target: Fuc(a1-3)[Gal(b1-4)]GlcNAc(b1-4)Gal(b1-4)[Fuc(a1-3)]GlcNAc(b1-4)Gal(b1-4)[Fuc(a1-3)]GlcNAc
# Method in brief: as §1
# [15] = target: Fuc(a1-3)[Neu5Ac(a2-3)]Gal(b1-4)GlcNAc(b1-3)GalNAc
# Method in brief: as §1
# [16] = target: Gal(a1-3)Gal(b1-3)GlcNAc
# Method in brief: as §1
# [17] = target: Gal(a1-3)Gal(b1-4)GlcNAc(b1-6)GalNAc
# Method in brief: as §1
# [18] = target: Gal(a1-4)Gal(b1-4)GlcNAc
# Method in brief: as §1
# [19] = target: Gal(b1-2)Gal
# Method in brief: as §1
# [20] = target: Gal(b1-3)GalNAc(b1-3)Gal
# Method in brief: as §1
# [21] = target: Gal(b1-3)GalNAc(b1-4)[Neu5Ac(a2-3)]Gal(b1-4)Glc
# Method in brief: as §1
# [22] = target: Gal(b1-3)GlcNAc(b1-2)Man
# Method in brief: as §1
# [23] = target: Gal(b1-3)GlcNAc(b1-3)Gal(b1-4)GlcNAc(b1-3)Gal(b1-4)GlcNAc(b1-2)[Gal(b1-3)GlcNAc(b1-3)Gal(b1-4)GlcNAc(b1-3)Gal(b1-4)GlcNAc(b1-6)]Man(a1-6)[Gal(b1-3)GlcNAc(b1-3)Gal(b1-4)GlcNAc(b1-3)Gal(b1-4)GlcNAc(b1-2)Man(a1-3)]Man(b1-4)GlcNAc(b1-4)[Fuc(a1-6)]GlcNAc
# Method in brief: as §1
# [24] = target: Gal(b1-3)GlcNAc(b1-3)Gal(b1-4)GlcNAc(b1-6)[Gal(b1-3)GlcNAc(b1-3)]Gal(b1-4)Glc
# Method in brief: as §1
# [25] = target: Gal(b1-3)GlcNAc(b1-6)[Gal(b1-3)]GalNAc
# Method in brief: as §1
# [26] = target: Gal(b1-3)[Fuc(a1-4)]GlcNAc(b1-2)Man(a1-3)[Gal(b1-3)[Fuc(a1-4)]GlcNAc(b1-2)Man(a1-6)]Man(b1-4)GlcNAc(b1-4)GlcNAc
# Method in brief: as §1
# [27] = target: Gal(b1-4)GlcNAc(b1-2)Man(a1-3)[GlcNAc(b1-4)][Gal(b1-4)GlcNAc(b1-2)Man(a1-6)]Man(b1-4)GlcNAc(b1-4)GlcNAc
# Method in brief: as §1
# [28] = target: Gal(b1-4)GlcNAc(b1-3)Gal(b1-4)GlcNAc(b1-3)Gal(b1-4)GlcNAc(b1-2)[Gal(b1-4)GlcNAc(b1-3)Gal(b1-4)GlcNAc(b1-3)Gal(b1-4)GlcNAc(b1-6)]Man(a1-6)[Gal(b1-4)GlcNAc(b1-3)Gal(b1-4)GlcNAc(b1-3)Gal(b1-4)GlcNAc(b1-2)Man(a1-3)]Man(b1-4)GlcNAc(b1-4)[Fuc(a1-6)]GlcNAc
# Method in brief: as §1
# [29] = target: Gal(b1-4)GlcNAc(b1-3)Gal(b1-4)GlcNAc(b1-3)Gal(b1-4)GlcNAc(b1-3)Gal(b1-4)GlcNAc(b1-3)Gal(b1-4)GlcNAc(b1-2)Man(a1-3)[Gal(b1-4)GlcNAc(b1-3)Gal(b1-4)GlcNAc(b1-3)Gal(b1-4)GlcNAc(b1-3)Gal(b1-4)GlcNAc(b1-3)Gal(b1-4)GlcNAc(b1-2)Man(a1-6)]Man(b1-4)GlcNAc(b1-4)[Fuc(a1-6)]GlcNAc
# Method in brief: as §1
# [30] = target: Gal(b1-4)GlcNAc(b1-3)Gal(b1-4)GlcNAc(b1-6)[Gal(b1-3)]GalNAc
# Method in brief: as §1
# [31] = target: Fuc(a1-2)Gal6S(b1-4)GlcNAc
# Method in brief: as §1
# [32] = target: Fuc(a1-2)[Gal(a1-3)]Gal
# Method in brief: as §1
# [33] = target: Fuc(a1-2)[Gal(a1-3)]Gal(b1-3)GlcNAc
# Method in brief: as §1
# [34] = target: Fuc(a1-3)[Gal(b1-4)]GlcNAc(b1-3)Gal(b1-3)[Fuc(a1-4)]GlcNAc
# Method in brief: as §1
# [35] = target: Gal(b1-4)GlcNAc(b1-2)Man(a1-6)[Man(a1-3)]Man(b1-4)GlcNAc(b1-4)GlcNAc
# Method in brief: as §1
# [36] = target: Gal(b1-4)GlcNAc(b1-3)Gal(b1-4)Glc
# Method in brief: as §1
# [37] = target: Gal3S(b1-4)GlcNAc
# Method in brief: as §1
# [38] = target: Gal3S6S(b1-4)GlcNAc
# Method in brief: as §1
# [39] = target: GalNAc(a1-3)Gal
# Method in brief: as §1
# [40] = target: GlcNAc(a1-4)Gal(b1-4)GalNAc
# Method in brief: as §1
# [41] = target: GlcNAc(a1-4)Gal(b1-4)GlcNAc(b1-3)Gal(b1-4)[Fuc(a1-3)]GlcNAc(b1-3)Gal(b1-4)[Fuc(a1-3)]GlcNAc
# Method in brief: as §1
# [42] = target: GlcNAc(b1-3)Gal(b1-4)GlcNAc
# Method in brief: as §1
# [43] = target: GlcNAc(b1-3)Man
# Method in brief: as §1
# [44] = target: Man(a1-2)Man(a1-2)Man(a1-6)[Man(a1-3)]Man
# Method in brief: as §1
# [45] = target: Man(a1-2)Man(a1-3)Man
# Method in brief: as §1
# [46] = target: Neu5Ac(a2-3)Gal(b1-3)GalNAc6S
# Method in brief: as §1
# [47] = target: Neu5Ac(a2-3)Gal(b1-4)GlcNAc(b1-3)Gal(b1-4)GlcNAc(b1-3)Gal(b1-4)GlcNAc
# Method in brief: as §1
# [48] = target: Neu5Ac(a2-6)GlcNAc(b1-4)GlcNAc(b1-4)GlcNAc
# Method in brief: as §1
# [49] = target: Neu5Ac9Ac(a2-3)Gal(b1-4)GlcNAc
# Method in brief: as §1
# [50] = target: Neu5Gc(a2-3)Gal(b1-3)GlcNAc
# Method in brief: as §1
binder,measurement,setting,value
B1,glycan array binding signal (z-score),[1],-0.454
same,glycan array binding signal (z-score),[2],4.62
same,glycan array binding signal (z-score),[3],-0.109
same,glycan array binding signal (z-score),[4],-0.295
same,glycan array binding signal (z-score),[5],-0.303
same,glycan array binding signal (z-score),[6],3.07
same,glycan array binding signal (z-score),[7],2.66
same,glycan array binding signal (z-score),[8],3.15
same,glycan array binding signal (z-score),[9],0.306
same,glycan array binding signal (z-score),[10],2.81
same,glycan array binding signal (z-score),[11],0.244
same,glycan array binding signal (z-score),[12],-0.126
same,glycan array binding signal (z-score),[13],-0.242
same,glycan array binding signal (z-score),[14],-0.09
same,glycan array binding signal (z-score),[15],4.26
same,glycan array binding signal (z-score),[16],-0.213
same,glycan array binding signal (z-score),[17],-0.173
same,glycan array binding signal (z-score),[18],-0.114
same,glycan array binding signal (z-score),[19],-0.074
same,glycan array binding signal (z-score),[20],-0.375
same,glycan array binding signal (z-score),[21],-0.291
same,glycan array binding signal (z-score),[22],-0.119
same,glycan array binding signal (z-score),[23],0.092
same,glycan array binding signal (z-score),[24],-0.34
same,glycan array binding signal (z-score),[25],-0.205
same,glycan array binding signal (z-score),[26],2.87
same,glycan array binding signal (z-score),[27],-0.311
same,glycan array binding signal (z-score),[28],0.257
same,glycan array binding signal (z-score),[29],0.027
same,glycan array binding signal (z-score),[30],0.365
B2,glycan array binding signal (z-score),[1],-0.448
same,glycan array binding signal (z-score),[31],2.96
same,glycan array binding signal (z-score),[32],0.343
same,glycan array binding signal (z-score),[33],-0.572
same,glycan array binding signal (z-score),[12],-0.52
same,glycan array binding signal (z-score),[34],-0.531
same,glycan array binding signal (z-score),[19],-0.101
same,glycan array binding signal (z-score),[35],6.38
same,glycan array binding signal (z-score),[36],-0.495
same,glycan array binding signal (z-score),[37],2.74
same,glycan array binding signal (z-score),[38],-0.25
same,glycan array binding signal (z-score),[39],-0.71
same,glycan array binding signal (z-score),[40],3.96
same,glycan array binding signal (z-score),[41],5.91
same,glycan array binding signal (z-score),[42],-0.215
same,glycan array binding signal (z-score),[43],-0.035
same,glycan array binding signal (z-score),[44],0.993
same,glycan array binding signal (z-score),[45],-0.043
same,glycan array binding signal (z-score),[46],1.09
same,glycan array binding signal (z-score),[47],-0.518
same,glycan array binding signal (z-score),[48],5.83
same,glycan array binding signal (z-score),[49],0.262
same,glycan array binding signal (z-score),[50],-0.599
